High-throughput results as filed in PubChem BioAssay.
Luc counter – counter-screen: inhibitors of Kinase-Glo firefly luciferase | Kinase-Glo luciferase, ATP luminescence, 8 min | 200,000 compounds, 0.28% hits | Q27757 | Potency, µM (series often up to 38.3 µM), for the others: at the top dose activity change, negative = inhibition, usual class: inhibitors; also: % is scaled to controls: 0 for no effect and ±100 for the full control effect; nearly all actives have a fitted effect of over 60% in size
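Inhibition of Kinase-Glo luciferase light generation was assessed at 10 uM ATP in pH 7.2 imidazole buffer, with luminescence measured after eight minutes at ambient temperature.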
Rab9 prom act – Rab9 promoter activation. Huh7 Rab9 promoter-luciferase reporter, luminescence, 24 h. 320,000 compounds, 2.8% hits. AID 485297. Potency, µM (doses to about 9.22 µM), for the others: at the highest dose activation, negative = inhibition, usual class: activators; also: % of control where 0% means no effect; nearly all actives have a fitted effect of over 60% in size
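Rab9 promoter-driven luciferase in stably transfected Huh7 cells; 1500 cells/well rested 2 h, exposed to compound in DMSO for 24 h at 37 °C, 5% CO2. Luminescence read 10 min after adding luciferase reagent at ambient temperature.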
NPC1 promoter act – activators of NPC1 promoter. Potency, µM (highest dose often 9.22 µM), for inactives: at the highest dose activation, hits mostly activators. 320,000 compounds, 2.4% hits. AID 485313. Huh7 NPC1 promoter luciferase reporter, 24 h; also: % of control where 0% means no effect; nearly all actives have a fitted effect of over 60% in size
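Luminescence read-out of NPC1 promoter-driven luciferase in stably transfected Huh7 cells; compounds delivered in DMSO and left 24 h at 37C, 5% CO2, qHTS titration format.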
FLuc counter – counter-screen for miR-21 project: firefly luciferase inhibitors or activators | purified FLuc, Km substrates, luminescence inhibition | AID 588342 | P08659 | Potency, µM (titrated, usually from 57.5 µM), for the others: at the top dose activity change, negative = inhibition, hits mostly inhibitors | 360,000 compounds, 6.9% hits;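 also: plate controls were vehicle for no effect and reference inhibitor for full effect; nearly all actives have a fitted effect of over 55% in size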
Target sequence (P08659 whole entry, looked up): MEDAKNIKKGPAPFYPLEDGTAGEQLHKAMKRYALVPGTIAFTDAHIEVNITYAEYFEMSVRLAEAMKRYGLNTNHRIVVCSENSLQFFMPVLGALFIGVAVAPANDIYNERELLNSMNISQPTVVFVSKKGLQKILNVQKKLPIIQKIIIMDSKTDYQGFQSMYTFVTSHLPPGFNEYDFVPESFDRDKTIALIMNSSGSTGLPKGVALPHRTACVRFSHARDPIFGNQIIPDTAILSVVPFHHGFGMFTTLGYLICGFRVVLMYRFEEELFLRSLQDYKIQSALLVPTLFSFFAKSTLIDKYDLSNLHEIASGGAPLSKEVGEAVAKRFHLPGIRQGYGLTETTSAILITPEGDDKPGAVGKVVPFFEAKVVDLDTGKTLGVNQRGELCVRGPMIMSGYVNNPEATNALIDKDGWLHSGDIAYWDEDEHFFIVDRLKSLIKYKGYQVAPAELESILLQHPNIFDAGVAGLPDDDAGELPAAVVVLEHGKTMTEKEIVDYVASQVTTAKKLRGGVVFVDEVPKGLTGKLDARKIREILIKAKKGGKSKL
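Purified P. pyralis luciferase (10nM final) with 10uM D-luciferin and 10uM ATP (Km levels) in 50mM Tris acetate pH 7.5, 10mM Mg acetate, 0.01% Tween-20, 0.05% BSA; qHTS 6-point titration, ~60 µM downward; luminescence read.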
SMN2 splice up – enhancers of SMN2 splice variant expression; HEK293 SMN2-luciferase splicing reporter, luminescence, 30-36 h; Potency, µM (highest dose often 46.1 µM), inactives show top-dose activity change, positive = activation, hits mostly activators; 210,000 compounds, 2.8% hits; AID 1458; also: % of control where 0% means no effect; nearly all actives have a fitted effect of over 55% in size
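qHTS luciferase splicing reporter: luminescence rises when SMN2 exon 7 is included in transfected HEK293 cells. Compound exposure lasted 30-36 h at 37C, with 4.5 mM final sodium butyrate as control, followed by a ONE-Glo read.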
ELG1 genotox – induces genotoxicity in HEK293T cells with luciferase-tagged ELG1 | HEK293T ELG1-luciferase reporter, luminescence, 16 h | Potency, µM (highest dose often 46 µM), without a hit: top-dose activity change, positive = activation, most hits filed as activators | 330,000 compounds, 1.3% hits | AID 504466; also: % of control where 0% means no effect; nearly all actives have a fitted effect of over 60% in size
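Genotoxicity was scored as increased ELG1-luciferase reporter signal, measured by ONE-Glo luminescence (30 min, room temperature). Compound or vehicle exposure of the HEK293T reporter cells lasted 16 hr at 37°C.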
* hit, by the source's call; ? = inconclusive; . = no result shown; [ ] = another dose, or the depositor's remark. This is a sample that favours compounds with a hit; in the whole collection about 7.5% have one here. Calls follow the shape of the dose curve; as a rule, active = well fitted curve in the direction sought with a large enough effect; inconclusive = small, poorly fitted or top-dose-only effect, or another doubt; inactive = no such curve, though single readings can be large; an effect the other way counts as inactive or inconclusive. Potency is read from the fitted curve at half-maximal effect.

SMILES | Luc counter | Rab9 prom act | NPC1 promoter act | FLuc counter | SMN2 splice up | ELG1 genotox
COc1ccc(C2(C)NC(=O)N(CC(=O)NC3CCCC3)C2=O)cc1OC (stereo not given) | . | -1% | 0% | 1% | . | -3%
O=C(CSc1nnc2ccccn12)Nc1nsc(-c2ccccc2)n1 | -3% | 0% | 11% | 15µM* | 11% | -2%
COc1ccc(S(=O)(=O)N2CCC(C(=O)Nc3nccs3)CC2)cc1 | . | ? | 2.8µM* | 12µM* | . | ?
Cc1cccc(-n2c(C)cc(/C=N\NC(=O)c3ccco3)c2C)c1 | 1% | 1.1µM* | ? | 9.5µM* | 13% | ?
CC(=O)Nc1c(C(=O)Nc2cccc(C)c2)nnn1-c1ccc(C)cc1 | . | . | . | 17µM* | 9% | .
O=C(NCC1CCCO1)C(c1ccccn1)N(Cc1ccccc1Cl)C(=O)CN1C(=O)c2ccccc2S1(=O)=O (stereo not given) | -3% | -2% | 1% | 4% | . | -2%
Cn1ccc(-c2cc(C(=O)O)c3ccccc3n2)n1 | -9% | 1% | -3% | ? | 6% | 0%
COc1ccc(/C=C2\SC(=S)N(CC(=O)NCCO)C2=O)cc1 | 0% | 3% | -3% | 9.5µM* | -13% | 14%
CC(=O)Oc1oc(-c2ccccc2)nc1/C=N/c1ccccn1 | ? | 25% | 17% | 21µM* | ? | ?
O=C(Nc1nccs1)c1ccc(-c2ccc(F)cc2)o1 | -5% | 3.5µM* | 2.2µM* | 2.1µM* | 11µM* | ?
Cc1ccc2oc(-c3ccc(C)c(NC(=O)/C=C/c4ccco4)c3)nc2c1 | . | . | . | 12µM* | ? | .
CCCC[C@]12Cc3cc(OC)c(OC)cc3C(O1)C1=C(O2)C(=O)c2ccccc2C1=O | . | -2%[1.84 µM] | 3%[1.84 µM] | -8%[11.5 µM] | . | .
Cc1cc(C)cc(N2CCCn3c2nc2c3c(=O)[nH]c(=O)n2C)c1 | . | -6% | -4% | -2% | . | -1%
CC(C)OCCCNc1ncnc2c1[nH]c1ccccc12 | -3% | -19% | -4% | ? | -112% | 13%
Cc1ccc2c(c1)Cc1nc3ccccc3nc1-2 | 8.9µM* | ? | 4% | 1.1µM* | ? | -2%
Oc1cccc2ccc(/C=C/c3ccccc3Br)nc12 | . | ? | 3.5µM* | 3.4µM* | . | ?
COc1ccc(C(=O)NCC(c2cccnc2)N2CCc3ccccc3C2)cc1OC (stereo not given) | . | . | . | 0.67µM* | . | .
COc1ccc(C(=O)N=c2nc3ccccn3s2)cc1 | 7.9µM* | 0.25µM* | 0.13µM* | 0.095µM* | . | 0.37µM*
Cc1occc1-c1nnc(SCC(=O)NC2CC2)n1C(C)C | . | 6% | 5% | -2% | . | 4%
O=C(NCCc1ccccc1)Nc1cccc(Cl)c1 | 4% | ? | ? | 17µM* | 21% | 8%
COC(=O)c1cn(NC(=O)/C=C/c2cc(OC)ccc2OC)c(=O)c2ccccc12 | 2% | -1% | -2% | 0% | -21% | -2%
COc1cc(NC(=O)c2ccc(F)cc2)ccc1NC(=O)c1cc2ccccc2o1 | . | 0% | 0% | 3% | . | -10%
Cc1ccc(Cn2ccc(NC(=O)c3noc4c3CCCC4)n2)cc1 | 6% | ? | ? | ? | 3% | 21µM*
N#Cc1c(NC(=S)NC(=O)C2CCCC2)sc2c1CCCCC2 | . | ? | 19% | ? | . | 1%
COc1cccc(/C=N/NC(=O)c2nc(-c3ccccc3)cc(-c3ccccc3)n2)c1 | -6% | 3% | -2% | 2.4µM* | -18% | -9%
SMILES | Luc counter | Rab9 prom act | NPC1 promoter act | FLuc counter | SMN2 splice up | ELG1 genotox
COc1ccc(-c2cc(=O)c3cc(O)ccc3o2)cc1 | . | 1.6µM* | 1.4µM* | 1.7µM* | . | 5.8µM*
COC(=O)c1ccc(NC(=S)N2CCCC2)cc1 | 3% | -3% | 0% | 4% | 11% | -8%
COc1cccc(C(C(=O)NC2CCCCC2)N(C(=O)c2csnn2)C2CC2)c1 (stereo not given) | . | 4% | -3% | 0% | . | -4%
COc1ccc(C(=O)CSc2nnc(-c3ccc(C)cc3)o2)cc1 | 0% | -7% | 0% | -1% | 1% | ?
CCc1ccc(NC(=O)C2CCCN2S(=O)(=O)c2cccc3nsnc23)cc1 (stereo not given) | . | . | . | 6% | -63% | .
CC1(C)CC(=O)C(C(C2=C(O)CC(C)(C)CC2=O)c2ccc(Br)s2)C(=O)C1 (stereo not given) | -2% | -7% | -1% | ? | 13% | -15%
